# Screening results deposited in PubChem BioAssay by National Center for Advancing Translational Sciences (NCATS).
# KDM5B inhibitor – Primary screen for KDM5B Histone Demethylases FDH-coupled qHTS. Lysine-specific demethylase 5B (Homo sapiens), Q9UGL1. KDM5B demethylase, FDH-coupled NADH fluorescence (FDH is formaldehyde dehydrogenase). Potency, µM (top dose mostly 57.7 µM), actives largely listed as inhibitors. 2.6% of 220,000 active; active means well fitted inhibition curve with a large enough effect; further: nearly all actives have a fitted effect of over 70% in size
#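 Coupled FDH/NAD⁺ fluorescence readout. KDM5BΔAP 200 nM final; compound titration, 10 min RT preincubation; substrate mix 12.5 µM H3K4me3, 25 µM 2-OG, 50 µM Fe(II), 100 µM ascorbate, 0.25 mM NAD⁺, 0.25 U/mL FDH; ΔRFU over 30 min.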
# Numbers stand for hits; . = inactive. The full list was thinned out, with hits kept by preference.
SMILES,KDM5B inhibitor
COc1ccccc1N1CCN(C(=O)CCc2conc2-c2cccc(F)c2)CC1,.
Cc1cccc(CC(=O)N[C@@H]2CN(c3ccncn3)C[C@H]2CO)c1,.
COCCNC(=O)c1cc2cc(S(=O)(=O)N(C)C)ccc2n1C,.
CO[C@H]1[C@H](NC(=O)c2cc(=O)[nH]c(=O)[nH]2)c2ccccc2C12CCNCC2,.
N[C@@H](Cc1cnc[nH]1)C(=O)NCc1cccnc1Oc1ccc(F)cc1F,.
CC1CCCCN1C(=O)CSc1nnc2c(n1)[nH]c1ccc(F)cc12 (configuration not stated),.
CCCNC(=O)CCc1cc2cc(OC)ccc2[nH]c1=O,32µM
O=C(c1cccc(F)c1)N1CC(Oc2ccc(-c3noc(C4CCOCC4)n3)cc2)C1,.
COc1ccc2cc(C(=O)Nc3ccccn3)c(C)nc2c1,.
O=C(Nc1ccc(Cl)c(C(F)(F)F)c1)c1c(F)cccc1F,.
CCCCNC(=O)c1nnn2cc(-c3ccc(Cl)cc3)[nH]c(=O)c12,8.9µM
Cc1ccc(CCNC(=O)c2cc3n(n2)CC(c2ccc4c(c2)OCO4)OC3)cc1 (configuration not stated),25.1µM
COC[C@@H]1CN(c2ncccn2)C[C@H]1C(=O)NCC(F)(F)F,20µM
COc1ccccc1-c1nc(C(=O)N(C)C)n2ccccc12,112µM
Cc1c(Cl)cccc1NC(=O)N1CCCC(Cn2cnc3cccnc32)C1 (configuration not stated),.
COCCNC(=O)c1ccc(OC2CCN(C(C)CCSC)CC2)c(Cl)c1 (configuration not stated),.
O=C([C@@H]1Cc2nc[nH]c2CN1Cc1ccc(C(F)(F)F)cc1)N1CCOCC1,.
CC(C)N1CCC(NC(=O)c2cccc3ccccc23)CC1,.
Cc1ccc(C)c(C(=O)N2CCN(c3ncccn3)CC2)c1,.
CCc1ccc(C(C(=O)NC2CCCCC2)N(C(=O)c2cnccn2)c2cccs2)cc1 (configuration not stated),.
Cc1nc(-c2ccccc2OC2CN(C(=O)c3ccoc3)C2)no1,.
COCCN1C(=O)CS(=O)(=O)C12CCN(C(=O)c1ccc(Cl)cc1)CC2,.
O=C(C1CCN(C(=O)N2CC3CC(C2)[C@H]2CCCC(=O)N2C3)CC1)N1CCCCC1 (some centres not stated),.
CCCC1c2nccn2CCCN1C(=O)c1ccoc1C (configuration not stated),.
CCCCN(C)S(=O)(=O)NC1CCN(c2ncccn2)CC1,.
SMILES,KDM5B inhibitor
Cc1cccc(NC(=O)N2CCc3c(c4cc(F)ccc4n3C)C2)c1,32µM
OCC1CN(c2ncccn2)CC12CCN(Cc1ccco1)CC2 (configuration not stated),28µM
Cc1nnc(SCc2coc(-c3cccc(F)c3)n2)n1C,.
O=C1CCC2(CNC(=O)c3ccc4ncccc4c3)CCCC=C2N1 (configuration not stated),.
COc1nccnc1NC1CCNCC1,15.8µM
COCCN1C(=O)c2ccccc2C(C(=O)Nc2ccc(NC(C)=O)cc2)C12CCCCC2 (configuration not stated),.
Cc1cc(C[C@@H]2COC[C@@H]2NC(=O)c2cnc(Nc3ccccc3)nc2)on1,.
COc1ccc(N(Cc2cc(CN3CCOCC3)cs2)S(=O)(=O)c2ccc(F)cc2)cc1,.
COCCN[C@@H]1C[C@@H]2c3[nH]c4ccccc4c3C[C@@H](C(=O)OC)N2[C@H](c2cccc(OC)c2)C1,5.62µM
Clc1ccc(COc2ccc(CNC3CC3)cc2)cc1,.
COc1ccc2cc(C(=O)N3CCN4CCS(=O)(=O)N(C5CC5)C(=O)C4C3)[nH]c2c1 (configuration not stated),.
CC(C)(C)N(Cc1ccccc1)C(=O)COC(=O)c1cc2ccccc2oc1=O,.
Cc1ccn(CC(=O)N[C@@H]2CN(c3ncccn3)C[C@H]2CO)n1,.
O=C(Nc1ccc(F)cc1F)Nc1ncc(Cl)cc1Cl,.
CNC(=O)[C@@H]1C[C@H](n2cc(CN(C)C(=O)NCC3CCCCC3)nn2)CN1,.
COCCNC(=O)c1cc(C)nc2onc(C3CCCNC3)c12 (configuration not stated),.
CNC(=O)N1CCC(C2CCN(C(=O)c3ccc(OC)nc3)C2)CC1 (configuration not stated),.
CC(C)(C)NC(=O)NC(=O)Cn1nc(C(=O)O)c2ccccc2c1=O,.
CCOc1nccnc1NC1CCN(S(=O)(=O)C2CC2)CC1,32µM
CC(C)Oc1nc2ccccc2nc1N1CCC(C(=O)Nc2ccc(Cl)cc2)CC1,.
O=C1c2cc(N3CCOCC3)nc(-c3ccccc3Oc3ccccc3)c2CN1C1COC1,28µM
COc1cccc(CC(=O)NCc2nnc3cc(-c4nc(C(C)C)no4)ccn23)c1,28µM
Cc1nnc(-c2cc(-c3cccc(F)c3)ccn2)n1CCN1CCOCC1,.
COc1ccc(C(=O)NC2CCN(c3cnn(C)c(=O)c3)CC2)cc1,.
Cc1cc(Nc2ccccc2F)n2nc(Cc3ccccc3)nc2n1,.
SMILES,KDM5B inhibitor
O=C(Cn1ncc2ccccc2c1=O)Nc1ccc(OC2CCCC2)cc1,.
COc1ccc(CNC(=O)c2cc3n(n2)CC(c2ccc(Cl)cc2)OC3)cc1 (configuration not stated),.
CC#CCn1cc2c3c(cccc31)[C@H](CC(C)C)N[C@H](C(=O)NCc1ccc(OC)cc1)C2,.
CCOc1ccccc1C(=O)N1CCN(c2cc(-c3ccc(F)cc3)[nH]n2)CC1,.
COc1cccc(OC)c1C(=O)Nc1cccc(-c2cn3ccsc3n2)c1,.
Cc1noc(C)c1-c1cc(-c2ccc([S+](C)(=O)[O-])cc2)cn2cncc12,32µM
CN1CCC(Nc2ncc(C(C)(C)C(=O)O)c(N3CCOCC3)n2)CC1,.
COc1cccc(Nc2ncc(-c3cccc(N(C)C)c3)c3c2OCC3)c1,22.4µM
N#Cc1cccc(C(=O)OCc2ccccn2)c1,.
O=S(=O)(N1CCOCC1)N1CCCC(c2ccccc2)(c2ccccc2)C1,.
COc1cc(OC)cc(-c2nc(-c3nnn4c3COC(c3ccc(Cl)cc3)C4)no2)c1 (configuration not stated),.
COc1ccc(C2c3cc(OC)c(OC)cc3CC(=O)N2c2ccc(OC)cc2)cc1 (configuration not stated),.
O=C1CC(c2noc(-c3ccc(OC(F)(F)F)cc3)n2)CN1c1ccc(F)cc1 (configuration not stated),.
CNC(=O)c1cc(-c2ccc(F)cc2OC)cc2c1OCCN2Cc1cccnc1,40µM
Fc1ccc(-c2cc(CC3(NCc4ccccc4F)COC3)no2)cc1,.
CC1CCCC(C)N1 (configuration not stated),.
CCCCOC(=O)c1ccc(NC(=O)c2cc(=O)c3cc(C)cc(C)c3o2)cc1,.
Cc1cc(C(=O)NCc2cccs2)c2c(C3CCNCC3)noc2n1,.
O=C(Cn1nnc(-c2ccccc2)n1)N1CCCC1c1ccc2c(c1)OCCCO2 (configuration not stated),.
O=C(CCC1CCN(C(=O)c2ccccc2F)CC1)NCCCc1ccccc1,.
COc1ccc(CCNC(=O)c2c(C)noc2-c2ccc(OC(F)(F)F)cc2)cc1,.
c1ccc(-c2nnc3sc(Cn4cccn4)nn23)cc1,.
